In PubChem BioAssay (NCI):
The panel holds about 83,000 compounds, 20% with a hit somewhere; the sample as a whole holds those more often.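 A percent growth of 40 corresponds to 60% growth inhibition; 0 means no net growth; -100 means all cells died. Active threshold: below 10.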 A number with no mark means an inactive call. Active and inactive are the calls of the source.

Tests used:
Experiment in all cases: NCI-60 one-dose screen, 48 h (100 = growth as untreated, 0 = no growth, -100 = all killed)
Conditions in all cases: 10 µM
SR leukemia = system: SR leukemia
RPMI-8226 leukemia = system: RPMI-8226 leukemia
OVCAR-8 ovarian = system: OVCAR-8 ovarian
OVCAR-5 ovarian = system: OVCAR-5 ovarian
OVCAR-4 ovarian = system: OVCAR-4 ovarian
SK-OV-3 ovarian = system: SK-OV-3 ovarian
IGROV1 ovarian = system: IGROV1 ovarian
OVCAR-3 ovarian = system: OVCAR-3 ovarian
HS 578T breast = system: HS 578T breast
NCI/ADR-RES ovarian = system: NCI/ADR-RES ovarian

SMILES	growth (SR leukemia)	growth (RPMI-8226 leukemia)	growth (OVCAR-8 ovarian)	growth (OVCAR-5 ovarian)	growth (OVCAR-4 ovarian)	growth (SK-OV-3 ovarian)	growth (IGROV1 ovarian)	growth (OVCAR-3 ovarian)	growth (HS 578T breast)	growth (NCI/ADR-RES ovarian)
COc1cc(-c2ccc(NC(=O)NC3CC3)c(OC)c2)ccc1NC(=O)NC1CC1	1.38% (active)	36.2%	57.9%	101%	80.4%	75.5%	83.8%	97.3%	81.5%	90.3%
Nc1ccc(C(=O)c2ccc(N)c(Br)c2)cc1Br	26.1%	30.5%	26.4%	40%	49.1%	8.33% (active)	32.8%	–	-14.8% (active)	0.17% (active)
CC(=O)c1ccc(C)c(N)c1	106%	101%	96.4%	102%	111%	98.6%	95.8%	–	96.9%	91.2%
Nc1ncnc2[nH]ncc12	26.1%	8.64% (active)	6.29% (active)	20.5%	-5.84% (active)	2.06% (active)	6.63% (active)	-22.2% (active)	37.3%	0.445% (active)
S=C(Nc1ccccc1)N1CCCCC1	105%	110%	99.4%	90.1%	111%	107%	100%	110%	102%	107%
Nc1ccc(N=Nc2ccc(S(=O)(=O)O)cc2)c2ccccc12	96.9%	98%	103%	106%	103%	72.2%	94.1%	99%	96.6%	97.3%
N#CCCc1ccc(O)cc1	94.6%	102%	93.9%	95.6%	111%	106%	116%	110%	102%	116%
CC1(C(=O)O)NC(C(=O)O)Cc2c1[nH]c1ccccc21 (stereo not drawn)	92.8%	95.4%	104%	101%	105%	92.7%	107%	112%	109%	104%
S=c1nn[nH]c2ccccc12	92.2%	117%	103%	105%	114%	99.8%	97.7%	111%	109%	105%
O=C(/C=C/C(=O)c1ccccc1)c1ccccc1	71.3%	80.8%	110%	115%	108%	115%	113%	102%	–	114%
CCC(C)(O)c1ccc(C)cc1 (stereo not drawn)	105%	96.7%	104%	101%	106%	97.8%	–	107%	112%	110%
CC(C)=C(NC(=O)c1ccccc1)C(=O)O	95.4%	87.4%	104%	101%	118%	112%	–	–	–	111%
O=C1N(C[P+](c2ccccc2)(c2ccccc2)c2ccccc2)CCCN1C[P+](c1ccccc1)(c1ccccc1)c1ccccc1	89%	115%	99.5%	110%	107%	–	98%	101%	99.8%	111%
O=C1OC[C@H]2[C@H](c3ccc(O)c(O)c3)c3cc(O)c(O)cc3C[C@H]12	330%	167%	127%	100%	110%	135%	–	–	111%	-28.4% (active)
CC(C)=NNC(N)=S	86.7%	67.8%	72.4%	89%	59.4%	115%	–	37.2%	84.3%	47.3%
Nc1ncnc2c1nc(N)n2C1OC(CO)C(O)C1O (stereo not drawn)	-3.14% (active)	5.98% (active)	2.25% (active)	-12.9% (active)	-2.8% (active)	–	–	-12.9% (active)	-13.9% (active)	-45.2% (active)
Cc1cc(C(O)(c2ccc(Nc3ccccc3)cc2)c2ccc(Nc3ccc(S(=O)(=O)O)cc3)cc2)ccc1N (stereo not drawn)	7.14% (active)	-28.8% (active)	6.11% (active)	-65.8% (active)	–	31.3%	5.51% (active)	-29.1% (active)	1.91% (active)	18.8%
O=C(O)/C=C/c1ccc2c(c1)CCC2	80.2%	99.2%	99.8%	97.8%	104%	99.6%	118%	–	–	109%
Cc1nc2ccccc2c(C(=O)O)c1O	95.6%	179%	102%	91.4%	116%	95.3%	–	113%	88.1%	94.5%

SMILES	growth (SR leukemia)	growth (RPMI-8226 leukemia)	growth (OVCAR-8 ovarian)	growth (OVCAR-5 ovarian)	growth (OVCAR-4 ovarian)	growth (SK-OV-3 ovarian)	growth (IGROV1 ovarian)	growth (OVCAR-3 ovarian)	growth (HS 578T breast)	growth (NCI/ADR-RES ovarian)
O=[N+]([O-])c1ccc(Cl)c(S(=O)(=O)O)c1	89.2%	100%	104%	105%	–	110%	123%	106%	104%	108%
COc1cc(C(N)=O)cc(OC)c1OC	93.3%	106%	98.1%	98.1%	110%	111%	108%	–	106%	101%
C#CC(C)(O)c1ccc(Cl)cc1 (stereo not drawn)	96.6%	101%	105%	107%	102%	90.3%	111%	–	106%	92.4%
O=C(O)c1ccccc1NCc1ccco1	87.8%	79.1%	94.2%	93.1%	99.1%	109%	–	111%	107%	94.5%
CC1(C)Nc2cccc3c(N=Nc4ccc(N=Nc5ccccc5)c5ccccc45)ccc(c23)N1	107%	97%	109%	94.9%	91.1%	95.6%	52.1%	–	104%	98.1%
COc1nc(N)nc2c1ncn2C1OC(CO)CC1O (stereo not drawn)	115%	92%	101%	100%	120%	98.5%	112%	–	117%	107%
C=CCOC(=O)C(=O)OCC=C	82.1%	103%	101%	97.5%	110%	105%	–	118%	130%	117%
CC(=O)OC(C(=O)O)c1ccccc1 (stereo not drawn)	104%	88.2%	102%	105%	118%	117%	–	120%	–	108%
O=C(N/N=C\c1cc(Br)cc(Br)c1O)N/N=C/c1cc(Br)cc(Br)c1O	-18.4% (active)	19.3%	55.5%	64.6%	43.4%	79.7%	–	12.1%	60.6%	35.6%
O=C(O)CCCc1ccccc1	96.9%	110%	96.7%	104%	117%	110%	121%	–	118%	103%
COc1cc(C2NC(=O)C(C#N)=C(Nc3cccc(C)c3)S2)ccc1O (stereo not drawn)	107%	81.4%	105%	111%	102%	103%	–	–	96.5%	110%
CCOC(=O)c1[nH]c(C)c(C(=O)O)c1C	97.6%	96.6%	105%	113%	–	118%	108%	115%	131%	107%
O=C(O)c1cccc([N+](=O)[O-])c1	97.4%	120%	103%	120%	105%	113%	113%	–	110%	107%
CCCCC(CC)COC(C)=O (stereo not drawn)	103%	110%	102%	103%	100%	101%	112%	–	106%	99.2%
Cc1cc(C)cc(NCCC#N)c1	107%	106%	126%	112%	102%	106%	110%	–	134%	110%
CC1CCCCN1C(=S)Nc1ccc(S(=O)(=O)N2CCCCC2)cc1 (stereo not drawn)	81.1%	74.7%	106%	100%	90.4%	–	138%	97.7%	88.9%	107%
CN(C)c1nc2c([nH]1)c(=O)n(C)c(=O)n2C	102%	91.7%	96.9%	104%	112%	–	101%	–	93.2%	106%
CC(=O)Cc1ccc(-c2ccccc2)cc1	102%	97.5%	104%	112%	109%	108%	–	113%	99.4%	103%
Cc1ccc(C(O)C2CC2)cc1 (stereo not drawn)	91.7%	99.3%	94.1%	94%	105%	106%	96.8%	–	104%	107%

SMILES	growth (SR leukemia)	growth (RPMI-8226 leukemia)	growth (OVCAR-8 ovarian)	growth (OVCAR-5 ovarian)	growth (OVCAR-4 ovarian)	growth (SK-OV-3 ovarian)	growth (IGROV1 ovarian)	growth (OVCAR-3 ovarian)	growth (HS 578T breast)	growth (NCI/ADR-RES ovarian)
Cc1ccc(Cl)cc1N1C(=O)CC(Sc2ccccc2N)C1=O (stereo not drawn)	101%	91.3%	87.8%	105%	101%	102%	–	106%	103%	101%
CC(C)(O)C#CC#CC(C)(C)O	97.9%	92.1%	99.2%	97.8%	104%	–	102%	–	100%	96.9%
O=c1cc(-c2ccccc2)[nH]c(=S)[nH]1	91.9%	89.6%	111%	98.4%	110%	113%	104%	–	103%	101%
Oc1ccccc1O	75.5%	60.1%	86.3%	106%	77.4%	120%	79.1%	–	112%	90.2%
O=c1cc2oc3cc(O)c(O)cc3c(-c3ccccc3O)c-2cc1O	82.7%	12.1%	75.1%	94.8%	70.1%	57.4%	63.9%	–	–	78.4%
C=C1CC/C=C(\C)C(=O)C[C@@H]2[C@@H]1CC2(C)C	95.7%	68.3%	98.1%	108%	–	101%	11.4%	96.7%	122%	115%
C=CCc1cc(C(C)=O)cc(OC)c1O	113%	122%	101%	101%	107%	113%	–	106%	102%	107%
O=S(=O)(O)C(Nc1ccccc1)c1ccccc1 (stereo not drawn)	98.9%	100%	104%	92.4%	102%	97%	–	107%	93.2%	96.9%
CN(C)c1ccc2nc3ccc(=N)cc-3sc2c1	12%	6.67% (active)	3.37% (active)	80.1%	–	95.9%	49.4%	6.65% (active)	99.6%	3.53% (active)
O=C1C=CC2=C3c4cc(O)c(O)cc4CC3(O)COC2=C1O (stereo not drawn)	109%	90%	97.2%	104%	110%	113%	–	123%	115%	101%
CC(=O)c1ccc(C(C)(C)C)cc1	–	–	–	–	93.5%	–	–	–	–	–
CC(=O)Oc1ccc(Br)cc1C(=O)O	–	–	–	–	104%	–	–	–	–	–
O=C(O)c1cc([N+](=O)[O-])ccc1Cl	88.4%	88.8%	96.1%	–	107%	106%	117%	115%	119%	103%
CC(C)OC(=O)c1cc(NC(=S)OC(C)C)ccc1Cl	70.2%	83.3%	–	67.2%	99.1%	95.1%	89.9%	93.9%	-29% (active)	25.8%
CCNc1nc2c(cnn2C)c(=O)[nH]1	92.3%	99.8%	–	103%	109%	96.2%	84.5%	109%	92.5%	108%
CC1(C)N=C(N)N=C(N)N1c1cccc(Br)c1	49.4%	43.9%	33.1%	–	–	44.3%	54.9%	52.8%	–	–
CCOC(=O)CSc1c([N+](=O)[O-])ncn1C	86.4%	99.7%	103%	–	105%	110%	95.5%	103%	103%	101%
Cc1c(C(=O)O)c(=O)n(-c2ccccc2)n1C	123%	107%	103%	–	–	107%	117%	141%	–	101%
O=C(CCl)Nc1ccc2c(c1)C(=O)c1ccc(NC(=O)CCl)cc1C2=O	-27.1% (active)	-40.3% (active)	-23% (active)	–	–	-9.68% (active)	-62.1% (active)	-93.2% (active)	6.19% (active)	-53.8% (active)
